The panel holds about 83,000 compounds, 20% with a hit somewhere; the sample as a whole holds those more often.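 Values shown are percent growth following 48 h exposure of cells in 96-well plates to a single concentration of compound; below 10 was considered active.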 The source made the active and inactive calls.
Experiments:
Assay in all cases: NCI-60 one-dose screen, 48 h (100 = growth as untreated, 0 = no growth, -100 = all killed)
Conditions in all cases: 10 µM unless noted
SK-MEL-2 melanoma = tested on: SK-MEL-2 melanoma
EKVX NSCLC = tested on: EKVX NSCLC
SN12C renal = tested on: SN12C renal
UO-31 renal = tested on: UO-31 renal
ACHN renal = tested on: ACHN renal
CAKI-1 renal = tested on: CAKI-1 renal
A498 renal = tested on: A498 renal
CCRF-CEM leukemia = tested on: CCRF-CEM leukemia
SR leukemia = tested on: SR leukemia
RPMI-8226 leukemia = tested on: RPMI-8226 leukemia
OVCAR-8 ovarian = tested on: OVCAR-8 ovarian
OVCAR-5 ovarian = tested on: OVCAR-5 ovarian
OVCAR-4 ovarian = tested on: OVCAR-4 ovarian
SK-OV-3 ovarian = tested on: SK-OV-3 ovarian
IGROV1 ovarian = tested on: IGROV1 ovarian
OVCAR-3 ovarian = tested on: OVCAR-3 ovarian
HS 578T breast = tested on: HS 578T breast
NCI/ADR-RES ovarian = tested on: NCI/ADR-RES ovarian
MOLT-4 leukemia = tested on: MOLT-4 leukemia
TK-10 renal = tested on: TK-10 renal

Measured: growth

Cc1cc(N/N=C/c2nc(-c3ccccc3)oc2C)c2cc(Cl)ccc2n1
inactive: SK-MEL-2 melanoma 110% | CAKI-1 renal 14.4% | A498 renal 68.4% | SK-OV-3 ovarian 76.4%
active: EKVX NSCLC -59.4% | SN12C renal -84.9% | UO-31 renal -99.2% | ACHN renal -80.1% | CCRF-CEM leukemia -34.6% | SR leukemia -13.7% | RPMI-8226 leukemia -39.4% | OVCAR-8 ovarian -41.7% | OVCAR-5 ovarian -88.5% | OVCAR-4 ovarian -89.6% | IGROV1 ovarian -83.7% | OVCAR-3 ovarian -92.5% | HS 578T breast -48.9% | NCI/ADR-RES ovarian -62.5%

Cc1ccc(N2CCN(C(C)C(N)=O)CC2)cc1 (centres undefined)
inactive: SK-MEL-2 melanoma 134% | EKVX NSCLC 118% | SN12C renal 92.8% | UO-31 renal 82.2% | ACHN renal 106% | CAKI-1 renal 107% | A498 renal 115% | CCRF-CEM leukemia 98.2% | MOLT-4 leukemia 117% | SR leukemia 154% | RPMI-8226 leukemia 96.8% | OVCAR-8 ovarian 106% | OVCAR-5 ovarian 99% | OVCAR-4 ovarian 104% | SK-OV-3 ovarian 114% | IGROV1 ovarian 112% | OVCAR-3 ovarian 106% | HS 578T breast 117% | NCI/ADR-RES ovarian 106%

O=C1/C(=C/c2ccc(Cl)cc2)CN(C(=O)CCN2CCC(=NO)CC2)C/C1=C\c1ccc(Cl)cc1
active: SK-MEL-2 melanoma -68.4% | EKVX NSCLC -46.5% | SN12C renal -75.2% | UO-31 renal -92.5% | ACHN renal -61.5% | CAKI-1 renal -73.9% | A498 renal -59.8% | CCRF-CEM leukemia -23.3% | MOLT-4 leukemia -12.4% | SR leukemia -5.09% | RPMI-8226 leukemia -34.1% | OVCAR-8 ovarian -89.8% | OVCAR-5 ovarian -63.6% | OVCAR-4 ovarian -78.6% | SK-OV-3 ovarian -38.2% | IGROV1 ovarian -67.2% | OVCAR-3 ovarian -97.5% | HS 578T breast -20.3% | NCI/ADR-RES ovarian 1.6%

O=C1C(Cl)=C(Nc2ccccn2)C(=O)c2ccccc21
inactive: SK-MEL-2 melanoma 88.2% | EKVX NSCLC 98.1% | UO-31 renal 12.6% | ACHN renal 17% | CAKI-1 renal 53.1% | A498 renal 100% | CCRF-CEM leukemia 56.4% | MOLT-4 leukemia 62.8% | RPMI-8226 leukemia 56.5% | OVCAR-8 ovarian 29.5% | OVCAR-5 ovarian 115% | OVCAR-4 ovarian 30.2% | SK-OV-3 ovarian 108% | IGROV1 ovarian 34.4% | OVCAR-3 ovarian 26.9% | NCI/ADR-RES ovarian 34.9%
active: SN12C renal 5.54% | HS 578T breast -9.73%

NC(N)=N/N=C/c1ccc(-c2ccc(-c3cc(Cl)cc(Cl)c3)s2)cc1
inactive: SK-MEL-2 melanoma 103% | EKVX NSCLC 96.1% | UO-31 renal 72.2% | CAKI-1 renal 50% | A498 renal 73% | MOLT-4 leukemia 17.4% | OVCAR-8 ovarian 33.1% | OVCAR-5 ovarian 90.5% | OVCAR-4 ovarian 38.6% | HS 578T breast 80.8%
active: SN12C renal -53.8% | ACHN renal -2.94% | SR leukemia 2.59% | RPMI-8226 leukemia -9.01% | IGROV1 ovarian -16.7% | OVCAR-3 ovarian -81.5% | NCI/ADR-RES ovarian -19.2%

Cc1cc(C(C)(C)C)ccc1S
inactive: SK-MEL-2 melanoma 93.4% | EKVX NSCLC 123% | SN12C renal 100% | UO-31 renal 90.3% | TK-10 renal 107% | CCRF-CEM leukemia 96% | MOLT-4 leukemia 81.3% | SR leukemia 93.4% | RPMI-8226 leukemia 104% | OVCAR-8 ovarian 111% | OVCAR-4 ovarian 99.2% | SK-OV-3 ovarian 105% | IGROV1 ovarian 109% | OVCAR-3 ovarian 111% | HS 578T breast 101% | NCI/ADR-RES ovarian 112%

CC(C)(C)n1cc(-c2ccnc(NCCCNS(=O)(=O)c3ccccc3)c2)c(-c2cccc(O)c2)n1
inactive: SK-MEL-2 melanoma 60.1% | EKVX NSCLC 57.3% | SN12C renal 52.8% | UO-31 renal 55.7% | ACHN renal 45.6% | CAKI-1 renal 52.9% | A498 renal 40.2% | CCRF-CEM leukemia 35.1% | MOLT-4 leukemia 32.1% | SR leukemia 20.9% | RPMI-8226 leukemia 10.5% | OVCAR-8 ovarian 52.4% | OVCAR-5 ovarian 67.7% | OVCAR-4 ovarian 55.9% | SK-OV-3 ovarian 88.6% | IGROV1 ovarian 51.1% | OVCAR-3 ovarian 54.1% | HS 578T breast 51% | NCI/ADR-RES ovarian 56.9%

CC(C)(C)OC(=O)NCCc1ccc(N=C=S)cc1
inactive: SK-MEL-2 melanoma 53.8% | EKVX NSCLC 89.7% | SN12C renal 90.6% | UO-31 renal 62.7% | ACHN renal 80.3% | A498 renal 70.2% | CCRF-CEM leukemia 30.2% | MOLT-4 leukemia 69% | SR leukemia 22.5% | OVCAR-8 ovarian 86% | OVCAR-5 ovarian 82.7% | OVCAR-4 ovarian 76.9% | SK-OV-3 ovarian 97.1% | IGROV1 ovarian 71.8% | OVCAR-3 ovarian 72.7% | HS 578T breast 92.3% | NCI/ADR-RES ovarian 75.6%
active: RPMI-8226 leukemia 9.22%

Cc1ccc(S(=O)(=O)C2=C3C(=C(c4ccccc4)c4ccccc43)CN(S(=O)(=O)c3ccc(C)cc3)C2)cc1
active: CCRF-CEM leukemia -7.65% | MOLT-4 leukemia -6.7% | SR leukemia 3.89% | RPMI-8226 leukemia -21.7%
inactive: SK-MEL-2 melanoma 36.8% | EKVX NSCLC 77.9% | SN12C renal 55.3% | UO-31 renal 32.3% | ACHN renal 43.3% | A498 renal 87.5% | OVCAR-8 ovarian 21.8% | OVCAR-5 ovarian 93.7% | OVCAR-4 ovarian 70.3% | SK-OV-3 ovarian 92.6% | OVCAR-3 ovarian 56.9% | HS 578T breast 62.4% | NCI/ADR-RES ovarian 27.8%

COc1ccc(S(=O)(=O)n2ccc(-c3ccc4c(c3)CCC(C)(C)O4)n2)cc1OC
inactive: SK-MEL-2 melanoma 56.2% | SN12C renal 83.1% | UO-31 renal 68.5% | TK-10 renal 72.1% | ACHN renal 78% | CAKI-1 renal 58.3% | A498 renal 52.8% | CCRF-CEM leukemia 82.2% | MOLT-4 leukemia 63.8% | SR leukemia 60.2% | RPMI-8226 leukemia 59% | OVCAR-8 ovarian 74.6% | OVCAR-5 ovarian 105% | OVCAR-4 ovarian 46% | IGROV1 ovarian 84.3% | OVCAR-3 ovarian 70.9% | HS 578T breast 91.5% | NCI/ADR-RES ovarian 56.5%

— PubChem BioAssay (NCI)
